Most compounds without a hit are left out; they make up all but 4.7% or so of the library.
TRHR PAM: allosterically enhances the human TRH receptor. P34981. 360,000 compounds, 0.66% hits. TRHR cells, fluo-8 calcium fluorescence, EC20 TRH enhancement. enhancement, % at 2 µM; in the data active means enhancement above about 30%; further: 0% is about no effect
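Enhancer read-out: after compound pinning and an initial kinetic agonist-mode read, an EC20 of TRH (10 nM final) was injected and fluo-8 calcium signal (Ex 480/Em 530) followed at 1 s/cycle for 100 cycles in TRHR-expressing cells.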
D1 agonist: agonists of human D1 dopamine receptor. AID 504660. 360,000 compounds, 1% hits. HEK293 T-REx D1 cells, calcium flux, agonist mode. activation, % at 2 µM; further: 0% is about no effect
Target sequence (P21728 whole entry, looked up): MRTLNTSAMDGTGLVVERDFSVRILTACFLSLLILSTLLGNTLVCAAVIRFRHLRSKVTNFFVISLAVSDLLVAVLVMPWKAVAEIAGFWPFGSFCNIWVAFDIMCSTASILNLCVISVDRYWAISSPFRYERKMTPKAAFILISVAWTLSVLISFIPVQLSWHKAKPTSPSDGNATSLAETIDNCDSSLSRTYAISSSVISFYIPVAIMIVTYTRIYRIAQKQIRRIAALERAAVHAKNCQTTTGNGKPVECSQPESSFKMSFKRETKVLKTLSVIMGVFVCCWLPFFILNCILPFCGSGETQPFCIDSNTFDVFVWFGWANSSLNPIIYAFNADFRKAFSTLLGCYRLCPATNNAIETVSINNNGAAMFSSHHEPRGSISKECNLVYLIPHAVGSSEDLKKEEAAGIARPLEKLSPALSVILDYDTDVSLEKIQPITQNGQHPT
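Agonism was scored from calcium flux recorded over 180 s (1 read/s) after pintool compound addition, following a 10-cycle baseline. Cells were inducible force-coupled HEK293 TREx D1, plated overnight at 30 C and loaded with no-wash calcium dye.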
TRHR agonist: agonists of human TRH receptor. TRHR cells, calcium flux fluo-8, FDSS agonist mode. P34981. activation, % at 2 µM. 360,000 compounds, 0.18% hits; further: 0% is about no effect
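Fluo-8-loaded TRHR cells; 10 s baseline, compound added, kinetic Ca2+ fluorescence read 1/s, agonist mode.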
D1 antag: antagonists of human D1 dopamine receptor; P21728; 360,000 compounds, 3.2% hits; activity change, negative = inhibition, % at 10 µM; HEK293 TREx D1 cells, calcium flux, dopamine EC80; hits give low values; in the data active means activity change below about -30%; further: on the % scale 0 is the no-effect control and ±100 the full control effect
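Tetracycline-induced HEK293 T-REx cells with force-coupled D1 receptor were loaded with a no-wash calcium dye. Compound was added after a 10 s baseline and read kinetically for 180 s; EC80 dopamine was then added and calcium flux followed another 180 s.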
D1 potentiator: human D1 dopamine receptor positive modulation; HEK293 TREx D1 cells, calcium flux, dopamine EC20 potentiation; potentiation, % at 10 µM; 360,000 compounds, 0.036% hits; AID 504651; in the data active means potentiation above about 30%; further: 0% is about no effect
An asterisk follows results filed as active. Unless noted, no stated cut-off is given here; in the data, active means activation above about 30%; inactive means the rest.

SMILES	TRHR PAM	D1 agonist	TRHR agonist	D1 antag	D1 potentiator
COCCOc1ccc(C(F)(F)F)cc1NC(=O)c1ccc(C)cc1	6	3	0	-12	-5
CCN(CC(=O)Nc1ccc(C(=O)Nc2ccc(OC)cc2)cc1)Cc1nc2ccccc2c(=O)[nH]1	1	4	-2	-44*	6
C=CCc1ccc(OCC(O)CN2CCN(Cc3ccc(Cl)cc3)CC2)c(OC)c1 (configuration not stated)	4	43*	1	-14	-11
Cc1cc2cc(C#N)c(SCC(=O)Nc3nonc3C)nc2cc1C	2	9	2	-9	-2
COc1ccc(NS(=O)(=O)c2ccc3c(c2)NC(=O)CCS3)cc1Cl	3	5	0	-39*	4
COc1cccc(N2CCN(C(=O)c3ccc(CS(=O)c4cccc(Cl)c4)o3)CC2)c1 (configuration not stated)	-12	-1	0	-17	-3
Cc1cc(C)c2c(=O)cc(C(=O)Nc3sc4c(c3C(=O)NCc3ccccc3)CCCC4)oc2c1	20	-1	1	-86*	3
C=Cc1cc(F)c(S(=O)(=O)N2CCN(S(=O)(=O)c3ccc4c(c3)OCCO4)CC2)cc1F	2	4	-2	-11	2
CC(C)(O)C#Cc1ccc(C(=O)N2CCN(c3ccccc3)CC2)cc1	34*	3	1	-25	-1
Cc1ccc(C(=O)NCCN2CCOCC2)cc1	0	-1	0	13	-3
Cc1ccc(NS(=O)(=O)c2ccc(-c3cnc(C4CC4)o3)cc2)cc1	-2	8	1	-18	-3
COc1cc(/C=C/c2cc[n+](C)cc2)ccc1OCC(=O)Nc1ccccc1	-2	2	1	-9	-7
CCn1c(=O)c2cc(C(=O)Nc3cc(OC)c(OC)c(OC)c3)sc2c2ccccc21	0	2	0	12	1
O=C(O)c1ccc(CS(=O)c2cccc(C(F)(F)F)c2)o1 (configuration not stated)	3	9	0	-32*	-1
CC(=O)Nc1ccc(NC(=O)CCc2c(C)nc3c(c(C)nn3-c3ccc(C)cc3)c2C)cc1	5	3	-2	13	-3
COc1ccc(-n2cc(-c3ccccc3)c3c(Nc4ccc(OC)c(OC)c4)ncnc32)cc1	-1	-1	1	16	-1
CC(Oc1cccc(Cl)c1)C(=O)Nc1nc(-c2ccccn2)cs1 (configuration not stated)	11	5	1	-35*	-6
Cn1c(=O)c2c(nc(NCc3ccccc3)n2Cc2ccc(Cl)c(Cl)c2)n(C)c1=O	-2	13	-1	0	1
CCOc1ccc(NC(=O)c2ccccc2OC)cc1	-3	0	0	-13	41*
CCC(SC1=NCCS1)C(=O)Nc1ccc(S(N)(=O)=O)cc1 (configuration not stated)	8	8	-1	-46*	-12
Cc1cccc(NC(=O)c2sc(-n3nc(C)c(Cc4ccc5c(c4)OCO5)c3C)nc2C)c1C	-2	6	-1	2	-1
CC(=O)C1=C(O)C(=O)N(Cc2ccccc2)C1c1ccccc1F (configuration not stated)	2	1	0	-6	-6
Cc1ccc(NC(=O)CSc2nnc(C)n3c2cc2sccc23)c(C)c1	0	0	-1	-11	-2
COc1ccc(N2CCN(C(=O)C(=O)c3cn(CC(=O)N4CCCCCC4)c4ccccc34)CC2)cc1	-4	1	0	-58*	-6
O=C(CCc1nnc2n(CCc3ccccc3)c(=O)c3ccccc3n12)NCCCN1CCCCC1	-4	0	0	-56*	-6
SMILES	TRHR PAM	D1 agonist	TRHR agonist	D1 antag	D1 potentiator
O=C(CCCN1C(=O)S/C(=C/c2ccccc2)C1=S)Nc1ccc(C(=O)O)cc1	-1	4	0	-40*	-2
CCOc1ccccc1OCCCOc1ccc(C)cc1Cl	-4	3	1	-86*	-6
O=C1CCC(=O)N1CN(Cc1ccco1)CN1C(=O)CCC1=O	-7	1	0	-77*	-6
O=C(c1nc2ccccn2c1CNCCCn1ncc2ccccc21)N1CCOCC1	1	0	0	-42*	-3
CCCn1c(SCC(=O)NC2CCCCC2)nnc1C1CC1	33*	2	0	16	-5
C[C@H]1c2cccc(O)c2C(O)=C2C(=O)[C@]3(O)C(O)=C(C(N)=O)C(=O)[C@@H](N(C)C)[C@@H]3[C@@H](O)[C@@H]21	-25	0	0	-83*	-8
N#CC1=C(N)Oc2n[nH]c(-c3ccccn3)c2C1c1c(F)cccc1Cl (configuration not stated)	-9	2	-1	-31*	-7
O=C(Nc1cnc2ccccn2c1=O)c1ccc(F)cc1	1	3	1	4	-5
COc1ccccc1N1CCN(C(=O)c2cc3c(=O)n(C)c4ccccc4c3s2)CC1	28	2	-1	-53*	-1
COc1cc2[nH]c(C(=O)NCc3ccccc3)cc2c(OC)c1OC	6	1	-1	-36*	-9
COc1ccc(NC(=O)c2cc3c(s2)-c2c(C)cccc2OC3)cc1Cl	50*	1	1	-11	-4
Cc1ccc(C)c(OCCC(=O)OCC(=O)Nc2ccc(C)c(S(=O)(=O)N3CCCCC3)c2)c1	-8	14	2	-32*	-16
CN(Cc1cnn(C)c1)Cc1nc(-c2ccc(Cl)cc2)no1	0	6	1	2	-5
CCOC(=O)c1ccc(N/C=C\C(=O)c2cccc(OC)c2)cc1	-9	11	0	-46*	2
CC(C)CN(CCNC(=O)CCN1N=C(c2ccccc2)CCC1=O)CC(C)C	-2	0	0	-3	-2
Cc1cc(=O)[nH]c(Cc2ccc(OC(C)C)cc2)n1	3	1	0	-76*	-4
COc1cccc(C(=O)NC2CCN(CC(=O)Nc3c(C)cc(C)cc3C)CC2)c1	-2	0	-1	-13	-6
Cc1ccc(OCC(=O)NNC(=S)NC(=O)c2cccs2)c(C)c1	4	18	0	7	-1
O=C(CN1C(=O)C2C3CCC(C3)C2C1=O)OCC(=O)c1ccc(Br)cc1 (configuration not stated)	12	7	1	-20	-5

Bioassay records from PubChem BioAssay.
